Data published in PubChem BioAssay AID431 (Sanford-Burnham Center for Chemical Genomics, 2006).
Screen size: about 63,000 compounds; about 1,100 (1.7%) were called active. The sample as a whole holds a higher share of actives than the screen did. Results with a measured potency or affinity are listed apart. Values without a mark were called inactive.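 How the source made its calls: active means compounds whose percent cytotoxicity in the single-dose primary screen, scaled between solvent and toxic-drug controls, exceeds 50; inactive means the rest.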

Assay: viability loss of HPDE-C7K cells – cell-based, fluorescence, HTS, primary screen (AID 431);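 further: 0% = DMSO solvent wells and 100% = doxorubicin-treated wells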
Details: HPDE-C7K KRASV12 cells, Alamar Blue viability, 48 h; at 10 µM; stronger effect = higher value

Compound	cytotoxicity
CCOC(=O)Cc1cc(=O)n(-c2nc3ccccc3s2)[nH]1	79.8% (active)
COc1ccccc1NC(=O)CC1Nc2ccccc2NC1=O (centres undefined)	-4.5%
CCNc1sc(C(=O)c2cccs2)c(N)c1-c1nc2ccccc2s1	74.9% (active)
COc1ccccc1C(=O)N1CCN(S(=O)(=O)Cc2ccccc2)CC1	-0.3%
CCOC(=O)CC(=O)CSc1nc(N)c(C#N)c(-c2ccc(F)cc2)c1C#N	16.5%
COc1cc(C2Nc3cccc4cccc(c34)N2)ccc1OC(C)=O	50.8% (active)
CCCc1cc(-c2[nH]ncc2-c2ccc(C(=O)OCC)o2)c(O)cc1O	30.9%
CCOC(=O)C1=C(SCC(=O)Nc2ccccc2)NC(=O)C(C#N)C12CCCCC2 (centres undefined)	5.3%
COC(=O)Nc1nc2ccc(C(=O)c3ccccc3)cc2[nH]1	67.2% (active)
COc1ccccc1N1CCN(Cc2ccc(OC)c(OC)c2OC)CC1	-15.5%
COc1ccccc1/C=c1\sc2nc(-c3ccncc3)nn2c1=O	-13.5%
O=C(NC1CCCCC1)N1CCC(c2nc3ccc(Cl)cc3[nH]2)CC1	7.4%
O=c1[nH]nc2c3ccccc3cnn12	-22%
O=C1c2oc3ccccc3c(=O)c2C(c2cccc(Br)c2)N1Cc1ccco1 (centres undefined)	5.4%
CCC1CCCCN1S(=O)(=O)c1ccc(C(=O)Nc2nnc(-c3cccs3)o2)cc1 (centres undefined)	11.8%
CCOC(=O)C1=C(N)n2c(s/c(=C\c3ccco3)c2=O)=C(C(=O)OC(C)C)C1c1ccco1 (centres undefined)	0.1%
CCOC(=O)Nc1ccc2c(c1)Sc1ccccc1N2C(=O)CCN1CCOCC1	1.2%
C=CCn1c(N)c(C(=O)OC(C)(C)C)c2nc3ccccc3nc21	62.9% (active)
Cn1c(NCCCO)nc2c(c1=O)C1(CCCCC1)Cc1ccccc1-2	51.9% (active)
Cc1cc(NC(=O)NC(=O)c2cccc(OC(F)(F)C(F)F)c2)n[nH]1	-3.6%
COc1ccc(C(=O)OCCN2CCOCC2)cc1OC	-1.7%
CN(C)c1nc(N)nc(CSc2nnnn2C)n1	8.9%
c1cncc(-c2nc(NCc3ccco3)c3ccccc3n2)c1	10.1%

Compound	cytotoxicity
Cn1c(N)c(C(=O)CSc2nc3ccccc3n2-c2ccccc2)c(=O)n(C)c1=O	103% (active)
Cc1cccc(Cn2cnc3c(nnn3Cc3ccc(Cl)cc3)c2=O)c1	-2.1%
Nn1c(Nc2ccccc2)nc2sc3c(c2c1=O)CCC3	61.4% (active)
COc1ccc(N/C=C2\CCOC2=O)cc1	43.6%
COc1cccc(N2CCN(Cc3coc4c(Cl)cc(Cl)cc4c3=O)CC2)c1	65% (active)
COc1ccccc1CN(Cc1ccco1)S(=O)(=O)c1ccc(-n2cnnn2)c(OC)c1	20.8%
Cc1cc2c(=O)n(Cc3ccco3)c(SCC(=O)NCc3ccco3)nc2s1	-12.9%
CCOC(=O)c1[nH]c2ccc(C)cc2c1N=CN(CC)CC	4.8%
CCCc1cc(C(=O)Cc2ccc(C(=O)OCC)o2)c(O)cc1O	24.5%
COc1cccc(-c2nnc(NC(C)=O)o2)c1	9.5%
Brc1ccc(-c2nnc(-c3ccc4c(c3)OCO4)o2)o1	-2%
O=C(Nc1nc2c(s1)CCc1ccccc1-2)c1ccco1	5.1%
C=CCn1c2ccccc2c2nnc(SCN3C(=O)c4ccccc4C3=O)nc21	7.6%
CC(C)NC(=O)c1ccccc1-c1nc(-c2ccccc2Cl)no1	6%
COc1cccc(C2=Nn3c(nnc3-c3ccccc3O)SC2)c1	-11.6%
Cn1nnnc1SCCNCc1cccc2ccccc12	-3%
CC1CCCCN1S(=O)(=O)c1ccc(NC(=O)c2cccc(-n3cnnn3)c2)cc1 (centres undefined)	20.3%
CCOC(=O)COc1ccc(S(=O)(=O)NCCC2=CCCCC2)cc1	53.1% (active)
COc1ccc(N/C=C(\C#N)c2nc3ccccc3n2C)c(OC)c1	44.3%
COC(=O)C(NC(C)=O)(Nc1ccccc1)C(=O)OC	27.5%
CN1CCN(C(=O)c2ccc3ccccc3c2)CC1	-8.1%
CCOc1c(Br)cc(CNc2ncn[nH]2)cc1OC	2.8%
COc1ccc(Cl)cc1S(=O)(=O)N1CCN(C(=O)c2cc(OC)c(OC)c(OC)c2)CC1	-3.4%

Compound	cytotoxicity
Cc1ccc(S(=O)(=O)c2c(C)nn(C(C)(C)C)c2OC(=O)C2CCCC2)cc1	-5.1%
CC(C)(C)c1ccc(Cn2nnc3c(=O)[nH]c(C4CCN(C(=O)Cc5cccs5)CC4)nc32)cc1	8.5%
CC[C@H]1OC(=O)C[C@@H](O)[C@H](C)[C@@H](O[C@@H]2O[C@H](C)C[C@H](N(C)C)[C@H]2O)[C@@H](CC=O)C[C@@H](C)C(=O)C=C[C@]2(C)O[C@H]2[C@@H]1C	76.8% (active)
COc1ccc(OC)c(-c2nnc(NC(=O)C(C)Sc3nncn3C)s2)c1 (centres undefined)	4.7%
COc1ccccc1NC(=O)CSc1nnc(-c2ccncc2)o1	-3.6%
CC(C)OCCCNC(=O)CN1CCN(Cc2ccccc2Cl)C1=O	-6.4%
CC(C)(O)C1=NOC(c2ccccc2)C1 (centres undefined)	6.7%
Fc1ccc(Cn2nnnc2CN2CCN(C3CCCC3)CC2)cc1	5.5%
CN1Cc2cc(C(=O)c3cc(Cl)cc(CSc4ncccn4)c3O)cnc2NC1=O	66.2% (active)
COCCNC(=O)c1ccc(NS(C)(=O)=O)cc1	-8%
CCCCOc1ccc(OCCCC)c2c1NC1(N2)C(=O)N(C(C)=O)c2ccccc21	59.6% (active)
O=C(NCc1cccs1)c1noc2c1CCCC2	5.2%
O=C(Nc1nnc(-c2ccccc2Cl)o1)c1cccnc1	28.8%
O=C(Nc1ccc2c(c1)OCCO2)C1CCCN(S(=O)(=O)c2cnc[nH]2)C1 (centres undefined)	-1.8%
COc1ccc(-c2csc(NC(C)=O)n2)cc1OC	10.2%
CCOC(=O)c1c(CN2CCN(C)CC2)n(C)c2cc(Br)c(OC)cc12	-8.5%
CC1CCCN(C(=O)c2ccc3nc[nH]c3c2)C1 (centres undefined)	-23.2%
O=C(Nc1ccc2oc(-c3cccnc3)nc2c1)c1cccnc1	3.2%
COC(=O)C1=CN(CC2CCCO2)C=C(C(=O)OC)C1c1cc(OC)c(OC)c(OC)c1 (centres undefined)	9.3%
O=C(CC1SCCNC1=O)Nc1cc(Cl)cc(Cl)c1 (centres undefined)	-5.4%
O=C(NC1CCCCC1)C1CCN(S(=O)(=O)c2cccc3cccnc23)CC1	-12.2%
COc1ccc(N2CCN(c3ncnc4c3cnn4-c3ccc(C)cc3C)CC2)cc1	-12.5%
CC(=O)C1=C(C)NC(SCC(=O)c2cc(Cl)ccc2Cl)=C(C#N)C1c1ccco1 (centres undefined)	60.7% (active)
